According to the supplement of paper PMC3334620:
Over roughly 33,000 sequences, “E-score (-0.5 to 0.5)” has its median near -8e-05; the highest 2% begin near 0.23. This excerpt belongs to a sample that is enriched for the highest values.

The sequences below were run against T1, Nrg2 (UniProt P38082) (assay: PBM E-score (8-mer binding enrichment) (E-score (-0.5 to 0.5)); higher = stronger / more preferred TF binding). Settings: protein concentration: 100 nM; construct: GST-full length.
T1 sequence: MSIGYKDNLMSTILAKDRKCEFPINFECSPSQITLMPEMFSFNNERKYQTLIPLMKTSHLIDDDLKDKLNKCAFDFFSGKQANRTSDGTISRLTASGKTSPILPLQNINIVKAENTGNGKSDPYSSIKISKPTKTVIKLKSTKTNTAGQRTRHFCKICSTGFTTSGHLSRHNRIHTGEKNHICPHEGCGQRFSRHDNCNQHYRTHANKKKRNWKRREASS
Protocol: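 Universal 'all 10-mer' protein binding microarrays (Agilent AMADID 015681) probed with GST-tagged S. cerevisiae TFs (full-length or DBD) made by in vitro transcription/translation (PURExpress), about 100-200 nM. Bound TF was detected with fluorescent anti-GST. Each ungapped 8-mer (which stands for itself and its reverse complement) is scored by the PBM enrichment score (E-score), a modified Wilcoxon-Mann-Whitney statistic from -0.5 to +0.5, computed with the Universal PBM Analysis Suite. Scale: above 0.35 generally sequence-specific binding.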
GTCTTGCA was tested, and the “PBM E-score” value was 0.0101.
In the case of AACTGACT, the “PBM E-score” value is reported as -0.167.
For AGGTCCAC, the “PBM E-score” value was -0.199.
GAATTCGA was tested, and the “PBM E-score” value was 0.0262.
With AAGCGCTC the “PBM E-score” value was 0.0396.
With GAATACAA the “PBM E-score” value was 0.107.
With GGTTCACA the “PBM E-score” value was 0.103.
For ACCGCAAC, the “PBM E-score” value was 0.269.
With ACGAGGGC the “PBM E-score” value was 0.0428.
With GCAAGTGA the “PBM E-score” value was -0.0727.
For TCATTAAA, the “PBM E-score” value was 0.35.
In the case of GGCAGAAA, the “PBM E-score” value is reported as 0.286.
With CGCGCGTC the “PBM E-score” value was 0.262.
In the case of ATAAATAA, the “PBM E-score” value is reported as 0.237.
For AGGAGCAC, the “PBM E-score” value was 0.0739.
With CGAACAAC the “PBM E-score” value was 0.152.
CTTCGATC was tested, and the “PBM E-score” value was -0.00647.
For ATTGAGAG, the “PBM E-score” value was 0.0708.
With CGAACGCA the “PBM E-score” value was 0.282.
In the case of CAACCCTA, the “PBM E-score” value is reported as 0.0574.
With CGTTTCAC the “PBM E-score” value was -0.00605.
With AAAAACCA the “PBM E-score” value was 0.112.
CTAATATA was tested, and the “PBM E-score” value was 0.13.
In the case of CGTTTGAA, the “PBM E-score” value is reported as 0.00719.
For CCTTATCC, the “PBM E-score” value was -0.23.
With ACCCGCTG the “PBM E-score” value was -0.133.
ACGGATTG was tested, and the “PBM E-score” value was 0.168.
AGTTAAGA was tested, and the “PBM E-score” value was 0.0745.
In the case of GCATATCA, the “PBM E-score” value is reported as 0.256.
In the case of GATCCAAC, the “PBM E-score” value is reported as -0.0228.
ATCCCTCA was tested, and the “PBM E-score” value was -0.0503.
In the case of CCACCGAA, the “PBM E-score” value is reported as 0.0334.
In the case of CCGCCCCC, the “PBM E-score” value is reported as -0.406.
With AAAGTAGT the “PBM E-score” value was 0.0374.
For AATTTATC, the “PBM E-score” value was 0.312.
In the case of ATTTACAA, the “PBM E-score” value is reported as 0.0879.
With ATGCTTTA the “PBM E-score” value was -0.178.
With AAAACGCC the “PBM E-score” value was 0.0808.
In the case of CCAACCTA, the “PBM E-score” value is reported as -0.118.
For CATATATA, the “PBM E-score” value was 0.205.
In the case of GAACTGTC, the “PBM E-score” value is reported as 0.0447.
With GGACGTCA the “PBM E-score” value was 0.00109.
In the case of CTTAACTA, the “PBM E-score” value is reported as 0.0617.
For ACGGAAAT, the “PBM E-score” value was 0.244.
For CAAATGCC, the “PBM E-score” value was -0.0811.
For TGTTGCAA, the “PBM E-score” value was 0.268.
With GCCCTTGA the “PBM E-score” value was -0.00607.
In the case of TAATTATA, the “PBM E-score” value is reported as 0.319.
CTTAACAC was tested, and the “PBM E-score” value was 0.0347.
In the case of CGGGACCC, the “PBM E-score” value is reported as -0.0126.
GGATCTGA was tested, and the “PBM E-score” value was -0.0992.
CGCGCGGC was tested, and the “PBM E-score” value was 0.296.
For GTCTTTTA, the “PBM E-score” value was -0.195.
CCTTCACC was tested, and the “PBM E-score” value was -0.0756.
TGTGAGAA was tested, and the “PBM E-score” value was 0.183.
AGGGTCTA was tested, and the “PBM E-score” value was 0.356.
ATAATACG was tested, and the “PBM E-score” value was 0.18.
In the case of CGAGCTGA, the “PBM E-score” value is reported as 0.243.
With CAAATGCA the “PBM E-score” value was -0.0764.
With ATAATCGA the “PBM E-score” value was 0.0835.
With CGCTACAG the “PBM E-score” value was -0.103.
AGACCAAT was tested, and the “PBM E-score” value was -0.00568.
In the case of ACGGACCT, the “PBM E-score” value is reported as 0.17.
With ATATCGCC the “PBM E-score” value was 0.0573.
In the case of TATGAGCA, the “PBM E-score” value is reported as -0.127.
In the case of GCGTGAGA, the “PBM E-score” value is reported as 0.297.
CACTTCGA was tested, and the “PBM E-score” value was 0.0548.
In the case of CGCGGATA, the “PBM E-score” value is reported as 0.246.
With CGAGTTAA the “PBM E-score” value was 0.264.
CGAGCGAC was tested, and the “PBM E-score” value was -0.0894.
With AGGCCCCT the “PBM E-score” value was 0.0783.
GATATATA was tested, and the “PBM E-score” value was 0.247.
With CGAGCTCG the “PBM E-score” value was 0.241.
For GCGGATAC, the “PBM E-score” value was 0.0466.
For ATTAGTCG, the “PBM E-score” value was 0.143.
For AACTTTGA, the “PBM E-score” value was -0.0178.
For GATTCGCA, the “PBM E-score” value was 0.121.
In the case of AACCGCGG, the “PBM E-score” value is reported as 0.182.
With GCCTGAGC the “PBM E-score” value was -0.213.
With ATAAATAT the “PBM E-score” value was 0.245.
In the case of CAGGGTAA, the “PBM E-score” value is reported as 0.215.
In the case of AACCTTAA, the “PBM E-score” value is reported as 0.293.
In the case of GAGGCCTC, the “PBM E-score” value is reported as -0.327.
In the case of ATTGCAAG, the “PBM E-score” value is reported as 0.137.
In the case of CGCCCCAA, the “PBM E-score” value is reported as 0.261.
For CTATGACA, the “PBM E-score” value was -0.012.
With CAACAGGC the “PBM E-score” value was -0.129.
In the case of ACCGCATC, the “PBM E-score” value is reported as 0.159.
In the case of GCTACGCA, the “PBM E-score” value is reported as -0.108.
With ACCGCAGA the “PBM E-score” value was -0.0429.
In the case of ATCCAGGC, the “PBM E-score” value is reported as 0.0212.
For AAGCAACG, the “PBM E-score” value was 0.161.
CTTATTAA was tested, and the “PBM E-score” value was 0.196.
In the case of AGAACAAA, the “PBM E-score” value is reported as 0.208.
ACACTAAA was tested, and the “PBM E-score” value was 0.271.
For ACAAGCGC, the “PBM E-score” value was 0.0708.
In the case of AAATTGGC, the “PBM E-score” value is reported as -0.012.
With CGCATGCA the “PBM E-score” value was 0.246.
In the case of AGAAGTAC, the “PBM E-score” value is reported as -0.0369.
With AATACAAT the “PBM E-score” value was 0.106.
GAGTCTGA was tested, and the “PBM E-score” value was -0.0871.
For AAATTGCT, the “PBM E-score” value was -0.0593.
With GTATGCGA the “PBM E-score” value was 0.136.
For ACGCAGCT, the “PBM E-score” value was 0.0108.
With GCGCACGA the “PBM E-score” value was 0.238.
With CATGTAGG the “PBM E-score” value was 0.092.
In the case of AGAGGAAC, the “PBM E-score” value is reported as -0.113.
In the case of TAAAACTA, the “PBM E-score” value is reported as 0.0863.
In the case of GATAAAAA, the “PBM E-score” value is reported as -0.00426.
In the case of ATTGCGCA, the “PBM E-score” value is reported as 0.143.
In the case of CTCTATTA, the “PBM E-score” value is reported as -0.105.
GCAGGGCC was tested, and the “PBM E-score” value was 0.101.
With ACCTACGG the “PBM E-score” value was -0.376.
With TGGCATAA the “PBM E-score” value was 0.144.
GATTAGAC was tested, and the “PBM E-score” value was 0.0407.
For AGGGAATG, the “PBM E-score” value was 0.032.
In the case of ACTTTCGC, the “PBM E-score” value is reported as -0.0735.
For AGGGTGCA, the “PBM E-score” value was 0.256.
With AAATCCAG the “PBM E-score” value was 0.196.
In the case of ACTAGTAG, the “PBM E-score” value is reported as 0.0854.
GAAGGGTC was tested, and the “PBM E-score” value was 0.0665.
In the case of ATCCAGGG, the “PBM E-score” value is reported as 0.349.
In the case of AGTGCTGA, the “PBM E-score” value is reported as -0.0594.
In the case of GCAATAAC, the “PBM E-score” value is reported as 0.0808.
With ACACGCGT the “PBM E-score” value was 0.00123.
For CAGCTCAC, the “PBM E-score” value was -0.161.
GCACCCTA was tested, and the “PBM E-score” value was 0.105.
With CAGTCACA the “PBM E-score” value was -0.0678.
In the case of AATTCGCA, the “PBM E-score” value is reported as 0.229.
In the case of TACTTCGA, the “PBM E-score” value is reported as 0.23.
For AGGGACGG, the “PBM E-score” value was -0.0133.
ATTGTGCA was tested, and the “PBM E-score” value was 0.0869.
With ATATCCGA the “PBM E-score” value was 0.235.
With GTGAGCAA the “PBM E-score” value was -0.0485.
With TGAGTTAA the “PBM E-score” value was 0.0318.
In the case of ATCTTGCA, the “PBM E-score” value is reported as 0.256.
In the case of GCCCCAGC, the “PBM E-score” value is reported as 0.0519.
In the case of CCAGGGAC, the “PBM E-score” value is reported as 0.366.
For ATAATCAA, the “PBM E-score” value was 0.0599.
AAGTGATT was tested, and the “PBM E-score” value was 0.0989.
For GCTGTGTA, the “PBM E-score” value was -0.051.
AATTCCCG was tested, and the “PBM E-score” value was -0.0292.
In the case of GACCTCGA, the “PBM E-score” value is reported as 0.126.
In the case of GTTAGCGA, the “PBM E-score” value is reported as -0.131.
With TGAACGCA the “PBM E-score” value was 0.0815.
With CAGACCTG the “PBM E-score” value was -0.119.
In the case of AGCGCACA, the “PBM E-score” value is reported as 0.137.
With CTCAACCC the “PBM E-score” value was 0.00526.
In the case of TGGAACAA, the “PBM E-score” value is reported as 0.155.
In the case of GAAAGCCC, the “PBM E-score” value is reported as 0.0882.
With CGGTCCAC the “PBM E-score” value was -0.222.
With AATATATG the “PBM E-score” value was 0.225.
With GACCCTCA the “PBM E-score” value was -0.116.
With ACGGTTAG the “PBM E-score” value was -0.312.
CACCGGGG was tested, and the “PBM E-score” value was -0.413.
In the case of CAAAACCC, the “PBM E-score” value is reported as 0.222.
For AAGCTAAT, the “PBM E-score” value was 0.11.
ACGCGGTA was tested, and the “PBM E-score” value was -0.152.
In the case of ATTAGTTG, the “PBM E-score” value is reported as 0.256.
With TAAATATA the “PBM E-score” value was 0.144.
For CGAAGTTC, the “PBM E-score” value was 0.0952.
For AAGGGTTG, the “PBM E-score” value was 0.167.
For ATGCATCG, the “PBM E-score” value was 0.0353.
For CGAGGAAA, the “PBM E-score” value was 0.0442.
For CTGTATTA, the “PBM E-score” value was 0.147.
ACCGTTAC was tested, and the “PBM E-score” value was -0.118.
With ATCGGCTC the “PBM E-score” value was -0.0282.
For CCCCTGAG, the “PBM E-score” value was 0.176.
For CGAGCTTA, the “PBM E-score” value was -0.0737.
GGACCCGA was tested, and the “PBM E-score” value was 0.0929.
In the case of GCGCAGAA, the “PBM E-score” value is reported as 0.248.
In the case of TCCCCTCA, the “PBM E-score” value is reported as 0.235.
For ACCACACG, the “PBM E-score” value was -0.034.
